Data published in PubChem BioAssay (NCATS).
Records with an inconclusive call do not appear. Entries that show only a call come without a potency. Calls of active or inactive are those of the source. Calls come from the whole dose curve; as a rule, active = well fitted curve in the direction sought with a large enough effect; inconclusive = small, poorly fitted or top-dose-only effect, or another doubt; inactive = no such curve, though single readings can be large; an effect the other way counts as inactive or inconclusive.

How the values were obtained:
[1] = target: Metallo-beta-lactamase type 2 (Klebsiella pneumoniae) (UniProt C7C422); assay: qHTS to identify inhibitors of the New Delhi Metallo-beta-lactamase (NDM): assay validation screen against the NCATS LOPAC Collection (AID 1794843);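 note: nitrocefin turnover by NDM-1 measured as 485 nm absorbance at plateau; series mostly up to about 38 µM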
Sequence of Metallo-beta-lactamase type 2 (Klebsiella pneumoniae) (C7C422 whole entry, looked up): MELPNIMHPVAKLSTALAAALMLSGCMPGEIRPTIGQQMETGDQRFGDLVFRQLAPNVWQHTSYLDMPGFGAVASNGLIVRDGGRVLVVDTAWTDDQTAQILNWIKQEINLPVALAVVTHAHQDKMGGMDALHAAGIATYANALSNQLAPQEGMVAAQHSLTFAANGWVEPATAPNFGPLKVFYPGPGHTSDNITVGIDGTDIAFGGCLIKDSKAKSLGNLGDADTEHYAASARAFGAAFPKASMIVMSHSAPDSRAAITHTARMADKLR
Summary of the method: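 Nitrocefin hydrolysis (50 uM substrate stock) by NDM-1, 2 nM final, was followed by 485 nm absorbance after compound preincubation; buffer was 50 mM HEPES pH 7.0, 1 uM ZnSO4, 0.01% Tween20.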

[2] = target: Phospholipid hydroperoxide glutathione peroxidase GPX4 (Homo sapiens) (UniProt P36969); assay: Primary qHTS Assay for Inhibitors of Recombinant Selenoprotein Glutathione Peroxidase 4 (GPX4) (AID 1845192); note: nearly all actives have a fitted effect of over 65% in size
Sequence of Phospholipid hydroperoxide glutathione peroxidase GPX4 (Homo sapiens) (P36969 whole entry, looked up): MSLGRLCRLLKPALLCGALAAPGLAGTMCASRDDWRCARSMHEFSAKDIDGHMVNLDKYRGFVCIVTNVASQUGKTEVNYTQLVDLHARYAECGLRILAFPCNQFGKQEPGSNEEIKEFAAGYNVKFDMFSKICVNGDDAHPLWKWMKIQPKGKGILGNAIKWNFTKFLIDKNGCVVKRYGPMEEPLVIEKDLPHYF
Summary of the method: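 Steps: GPX4 plus compound, 30 min RT; add GR/GSH/NADPH master mix; start with cumene hydroperoxide; read 340/450 nm fluorescence at 0 and 15 min. Finals were 200 nM GPX4, 1 mM GSH, 0.5 mM CHP, 0.5 mM NADPH, 100 nM GR.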

[3] = Quantitative High-Throughput drug screen in 47 multiple myeloma cell lines against the NCATS MIPE library collection: Delta47_JCRB cell viability assay (AID 1918925; note: nearly all actives have a fitted effect of over 45% in size; note: potency is the fitted concentration of half-maximal effect)
Summary of the method: (§1)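 We plated 500 myeloma cells per well, pinned in MIPE 4.0 compounds, and incubated for 48 hours at 37C. ATP was then quantified with CellTiter-Glo, with DMSO and media-only wells defining 100% and 0%.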

[4] = Quantitative High-Throughput drug screen in 47 multiple myeloma cell lines against the NCATS MIPE library collection: AMO1_DSMZ cell viability assay (AID 1918927; note: nearly all actives have a fitted effect of over 30% in size; note: potency is the fitted concentration of half-maximal effect)
Summary of the method: as §1

[5] = Quantitative High-Throughput drug screen in 47 multiple myeloma cell lines against the NCATS MIPE library collection: ARP1_JJKsccF8 cell viability assay (AID 1918928; note: nearly all actives have a fitted effect of over 40% in size; note: potency is the fitted concentration of half-maximal effect)
Summary of the method: (§2)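 Viability screen: myeloma cells (500/well) incubated 48 h at 37 °C, humidified 5% CO2, with pinned library compounds; CellTiter-Glo added, luminescence read; DMSO wells set 100%, medium-only wells 0%.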

[6] = Quantitative High-Throughput drug screen in 47 multiple myeloma cell lines against the NCATS MIPE library collection: ARD_JJKsccE7 cell viability assay (AID 1918929; note: potency is the fitted concentration of half-maximal effect)
Summary of the method: as §1

[7] = Quantitative High-Throughput drug screen in 47 multiple myeloma cell lines against the NCATS MIPE library collection: Karpas620_DSMZ cell viability assay (AID 1918959); note: nearly all actives have a fitted effect of over 30% in size; note: potency is the fitted concentration of half-maximal effect
Summary of the method: (§3)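 Steps: seed 500 cells per well; pin-transfer MIPE 4.0 library; incubate 48 h at 37C, 5% CO2, humidified; add CellTiter-Glo, 5 min room temperature; read luminescence.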

[8] = Quantitative High-Throughput drug screen in 47 multiple myeloma cell lines against the NCATS MIPE library collection: KMM1_JCRB cell viability assay (AID 1918960); note: nearly all actives have a fitted effect of over 30% in size; note: potency is the fitted concentration of half-maximal effect
Summary of the method: as §2

[9] = Quantitative High-Throughput drug screen in 47 multiple myeloma cell lines against the NCATS MIPE library collection: KHM11_PLB cell viability assay (AID 1918962); note: nearly all actives have a fitted effect of over 35% in size; note: potency is the fitted concentration of half-maximal effect
Summary of the method: as §3

[10] = Quantitative High-Throughput drug screen in 47 multiple myeloma cell lines against the NCATS MIPE library collection: JIM3_ECACC cell viability assay (AID 1918963; note: nearly all actives have a fitted effect of over 35% in size; note: potency is the fitted concentration of half-maximal effect)
Summary of the method: as §3

[11] = Quantitative High-Throughput drug screen in 47 multiple myeloma cell lines against the NCATS MIPE library collection: INA6_PLB cell viability assay (AID 1918965; note: nearly all actives have a fitted effect of over 55% in size; note: potency is the fitted concentration of half-maximal effect)
Summary of the method: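 CellTiter-Glo luminescence (ATP) after 48 h compound exposure, 37C/5% CO2; 500 cells/well; MIPE 4.0 approved/investigational drugs pinned in; DMSO = 100%, media only = 0% viability.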

[12] = Quantitative High-Throughput drug screen in 47 multiple myeloma cell lines against the NCATS MIPE library collection: H1112_PLB cell viability assay (AID 1918967; note: nearly all actives have a fitted effect of over 30% in size; note: potency is the fitted concentration of half-maximal effect)
Summary of the method: as §1

[13] = target: Glutathione peroxidase 1 (Homo sapiens) (UniProt P07203); assay: Primary qHTS Assay for Inhibitors of Recombinant Selenoprotein Glutathione Peroxidase 1 (GPX1) (AID 1845191); note: nearly all actives have a fitted effect of over 65% in size
Sequence of Glutathione peroxidase 1 (Homo sapiens) (P07203 whole entry, looked up): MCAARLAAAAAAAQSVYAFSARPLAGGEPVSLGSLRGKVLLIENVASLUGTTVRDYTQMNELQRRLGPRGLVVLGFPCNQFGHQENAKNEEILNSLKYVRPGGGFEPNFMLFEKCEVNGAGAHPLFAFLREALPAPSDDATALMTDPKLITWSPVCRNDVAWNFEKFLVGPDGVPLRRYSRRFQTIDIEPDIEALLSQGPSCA
Summary of the method: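 GR-coupled readout: NADPH consumption tracked by fluorescence, ex 340/em 450 nm, at t=0 and after 15 min at RT. Final mix 10 nM GPX1, 1 mM GSH, 0.5 mM CHP, 0.5 mM NADPH, 100 nM GR, 0.01% BSA, following 30 min enzyme–compound preincubation.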

[14] = Quantitative High-Throughput drug screen in 47 multiple myeloma cell lines against the NCATS MIPE library collection: EJM_DSMZ cell viability assay (AID 1918926; note: nearly all actives have a fitted effect of over 30% in size)
Summary of the method: as §1

[15] = Quantitative High-Throughput drug screen in 47 multiple myeloma cell lines against the NCATS MIPE library collection: JIM1_ECACC cell viability assay (AID 1918964; note: potency is the fitted concentration of half-maximal effect)
Summary of the method: as §1

SMILES | outcome [1] | Potency [2] | Potency [3] | Potency [4] | Potency [5] | Potency [6] | Potency [7] | Potency [8] | Potency [9] | Potency [10] | Potency [11] | Potency [12] | Potency [13] | Potency [14] | Potency [15]
COc1cc2nc(N3CCN(C(=O)c4ccco4)CC3)nc(N)c2cc1OC | inactive | inactive | 10.5 µM (active) | 5.9 µM (active) | 26.4 µM (active) | 9.35 µM (active) | 5.26 µM (active) | 9.35 µM (active) | 10.5 µM (active) | 9.35 µM (active) | 8.33 µM (active) | 16.6 µM (active) | – | – | –
CC(C(=O)O)c1cccc(C(=O)c2ccccc2)c1 (configuration not stated) | inactive | inactive | 20.9 µM (active) | inactive | – | – | – | inactive | 18.7 µM (active) | – | – | 18.7 µM (active) | – | – | –
CN(C)CCOC(c1ccccc1)c1ccccc1 | – | inactive | 8.33 µM (active) | inactive | inactive | – | inactive | inactive | – | – | 10.5 µM (active) | – | inactive | inactive | –
Cc1ccccc1N1C(=O)c2cc(S(N)(=O)=O)c(Cl)cc2NC1C (configuration not stated) | – | inactive | inactive | inactive | inactive | – | inactive | inactive | inactive | – | – | inactive | – | inactive | –
CN(C)CCC=C1c2ccccc2C=Cc2ccccc21 | inactive | inactive | – | 0.0235 µM (active) | – | inactive | inactive | inactive | inactive | – | – | – | – | inactive | –
O=C(C1CCCCC1)N1CC(=O)N2CCc3ccccc3C2C1 (configuration not stated) | – | inactive | inactive | inactive | inactive | – | inactive | inactive | inactive | inactive | – | inactive | inactive | inactive | –
Clc1ccccc1C(c1ccccc1)(c1ccccc1)n1ccnc1 | – | inactive | – | – | – | – | – | – | inactive | – | 16.6 µM (active) | 14.8 µM (active) | – | inactive | 0.0743 µM (active)
Cc1cnc(C(=O)NCCc2ccc(S(=O)(=O)NC(=O)NC3CCCCC3)cc2)cn1 | inactive | inactive | – | inactive | 18.7 µM (active) | inactive | inactive | 18.7 µM (active) | – | 18.7 µM (active) | – | – | – | – | –
Cn1c(=O)c2[nH]cnc2n(C)c1=O | – | inactive | inactive | inactive | inactive | – | inactive | inactive | inactive | – | inactive | inactive | inactive | inactive | –
CN(C)C(=N)N=C(N)N | – | – | inactive | inactive | – | – | – | inactive | – | – | inactive | inactive | – | inactive | –
NC(CO)C(=O)NNCc1ccc(O)c(O)c1O (configuration not stated) | inactive | inactive | inactive | inactive | 23.5 µM (active) | inactive | inactive | – | inactive | inactive | inactive | inactive | – | – | –
COc1cc2nc(N3CCN(C(=O)C4COc5ccccc5O4)CC3)nc(N)c2cc1OC (configuration not stated) | inactive | inactive | – | – | – | – | – | 5.9 µM (active) | – | – | 20.9 µM (active) | 18.7 µM (active) | – | inactive | –
NS(=O)(=O)c1cc2c(cc1Cl)NCNS2(=O)=O | inactive | inactive | inactive | – | inactive | – | inactive | inactive | – | – | inactive | 9.35 µM (active) | – | – | –
CC(C)Cc1ccc(C(C)C(=O)O)cc1 (configuration not stated) | inactive | inactive | inactive | inactive | inactive | – | inactive | inactive | – | inactive | 1.62 µM (active) | inactive | – | – | –
